# PLK1 PBD inh – qHTS for Inhibitors of PLK1-PDB (polo-like kinase 1 - polo-box domain): Primary Screen | AID 720504, 2013 | Serine/threonine-protein kinase PLK1 (Homo sapiens), P53350 | Potency, µM, for the others: max response, negative = inhibition, usual class: inhibitors | Plk1 PBD binding of FITC phosphopeptide, fluorescence polarization | hit rate 2.8% among 360,000; note: series mostly up to about 57 µM; % is set by controls: 0 for no effect and ±100 for the full control effect; nearly all actives have a fitted effect of over 65% in size
# G9a inh – qHTS Assay for Inhibitors of Histone Lysine Methyltransferase G9a; Histone-lysine N-methyltransferase EHMT2 (Homo sapiens), Q96KQ7; G9a H3K9 monomethylation, AlphaScreen, 2 h; Potency, µM (series often up to 102 µM), inactives show at the top dose activity, negative = inhibition, hits mostly inhibitors; hit rate 8.8% among 350,000; AID 504332, 2011; note: % is set by controls: 0 for no effect and ±100 for the full control effect; nearly all actives have a fitted effect of over 75% in size
# Target sequence (Q96KQ7 913-1193 limits assumed): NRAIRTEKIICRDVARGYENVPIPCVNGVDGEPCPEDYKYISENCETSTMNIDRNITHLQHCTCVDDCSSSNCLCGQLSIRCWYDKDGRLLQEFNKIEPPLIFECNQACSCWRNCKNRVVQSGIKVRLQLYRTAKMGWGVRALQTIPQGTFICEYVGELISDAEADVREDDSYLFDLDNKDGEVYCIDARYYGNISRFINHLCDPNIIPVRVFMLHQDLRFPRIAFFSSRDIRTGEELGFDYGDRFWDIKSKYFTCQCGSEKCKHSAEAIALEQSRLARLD
#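 Compounds were preincubated with 20 nM G9a for 15 min, after which biotinylated H3K9 peptide (500 nM) and SAM (20 uM) started a 2 h room-temperature reaction. Monomethylated product was quantified by antibody-based AlphaScreen chemiluminescence.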
# BAZ2B block – qHTS Assay for Inhibitors of BAZ2B | hit rate 4.4% among 360,000 | AlphaScreen BAZ2B-H3K14Ac peptide displacement | Potency, µM (top dose mostly 114 µM), for the others: at the highest dose activity change, negative = inhibition, usual class: inhibitors | Bromodomain adjacent to zinc finger domain protein 2B (Homo sapiens), Q9UIF8 | AID 504333, 2011; note: % is set by controls: 0 for no effect and ±100 for the full control effect; nearly all actives have a fitted effect of over 60% in size
#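 Protein-peptide AlphaScreen: BAZ2B 50 nM, b-H3K14Ac 50 nM, 1x PBS pH 7.4 + 0.01% Tween-20. Preincubation 30 min RT; cpd 30 min RT (top 110 uM); beads 20 min RT, light-protected.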
# Sfp inh – qHTS Assay for Inhibitors of Bacillus subtilis Sfp phosphopantetheinyl transferase (PPTase); hit rate 3.5% among 310,000; Potency, µM, without a hit: largest response in the series, negative = inhibition, actives largely listed as inhibitors; AID 1490, 2009; Biochemical Sfp PPTase activity, qHTS;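 note: the enzyme is Sfp with the accession as filed and its product quenches rhodamine fluorescence; 0% = enzyme reaction without inhibitor and -100% = no enzyme wells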
#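 After 15 min at room temperature with compound, 15 nM Sfp received 5 uM rhodamine-CoA plus 12.5 uM BHQ-2-ybbR (50 mM Hepes pH 7.6, 10 mM MgCl2). Rate came from the fluorescence difference over 30 min, ex 525/em 598 nm.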
# HP1b binding inh – HTS for Inhibitors of HP1-beta Chromodomain Interactions with Methylated Histone Tails; Chromobox protein homolog 1 (Homo sapiens), P83916; AlphaScreen HP1-beta / biotin-H3K9me3 peptide binding; Potency, µM (titrated, usually from 114 µM), inactives show at the highest dose activity change, negative = inhibition, most hits filed as inhibitors; hit rate 0.56% among 390,000; AID 540317, 2011; note: nearly all actives have a fitted effect of over 70% in size
# Target sequence (P83916 whole entry, looked up): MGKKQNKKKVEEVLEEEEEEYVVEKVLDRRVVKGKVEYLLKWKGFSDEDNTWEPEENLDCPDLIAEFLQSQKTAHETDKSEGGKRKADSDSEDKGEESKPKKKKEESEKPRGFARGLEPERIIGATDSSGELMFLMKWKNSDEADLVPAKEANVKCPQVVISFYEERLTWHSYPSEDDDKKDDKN
#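 AlphaScreen: HP1-beta (50 nM) preformed 30 min with biotin-H3(1-18)K9me3 peptide (50 nM) in PBS pH 7.4, 0.01% Tween-20. Compound added for 30 min at RT, then streptavidin donor/nickel chelate acceptor beads (10 ug/mL) for 30 min.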
# JMJD2A Tudor – qHTS Assay for Inhibitors of JMJD2A-Tudor Domain | hit rate 4.4% among 390,000 | Lysine-specific demethylase 4A (Homo sapiens), O75164 | Potency, µM (series often up to 114 µM), for the others: at the highest dose activity change, negative = inhibition, usual class: inhibitors | AlphaScreen JMJD2A-Tudor / H3K4me3 peptide binding; note: % is set by controls: 0 for no effect and ±100 for the full control effect; nearly all actives have a fitted effect of over 50% in size
# * marks the source's active call; other numbers are inactive results; u = inconclusive; x = no result given; [ ] = another dose, or the depositor's remark. Most compounds without a hit are left out; they make up all but 12% or so of the library. Calls come from the whole dose curve; as a rule, active = well fitted curve in the direction sought with a large enough effect; inconclusive = small, poorly fitted or top-dose-only effect, or another doubt; inactive = no such curve, though single readings can be large; an effect the other way counts as inactive or inconclusive. Potency is the fitted concentration of half-maximal effect.
SMILES,PLK1 PBD inh,G9a inh,BAZ2B block,Sfp inh,HP1b binding inh,JMJD2A Tudor
Cn1c(/C=N/NC(=O)c2ccccc2Br)nc2ccccc21,-2%,33%[0.501 µM],8%[57.1 µM],u,35%,-17%
Cc1ccc(CCNS(=O)(=O)c2ccc3c(c2)CC(C)N3C(=O)C2CCC2)cc1 (stereo not given),x,1%[59 µM],4%,x,31%,-8%
CCN(Cc1ccccc1)S(=O)(=O)c1ccc(C(=O)Nc2nnc(-c3ccccc3OC)o2)cc1,11µM*,-15%,15%,-5%,-23%,-11%[11.4 µM]
CC(C)(C)SCCNS(=O)(=O)c1ccc(C#N)cc1,0%,-2%,0%,16%,-2%,-14%
CCC(C)C(CO)NCCCn1cnc(C(=O)Nc2ccc(C)c(C)c2)n1 (stereo not given),-1%,x,x,x,70%,-9%
Cc1ccc(OCC(=O)N/N=C/c2ccccc2)c([N+](=O)[O-])c1,-12%,-6%,1%,8%,1%,-19%
CNC(=O)c1[nH]cnc1C(=O)N[C@@H](C)C(=O)OCc1ccccc1,-1%,-9%[12.7 µM],50µM*,-13%,65%,-33%
COc1ccccc1CNC(=O)CCS(=O)(=O)c1cccs1,-14%,45µM*,15%,-12%,29%,-15%
CC(C)c1ccc(NC(=S)Nc2ccc3cn[nH]c3c2)cc1,-13%,79µM*,u,10%,0%,-31%
O=C(/C=C/c1ccccc1Cl)Nc1ccccc1,1%,x,3%,-26%,52%,2%
O=C(NNc1ccccn1)C(=O)NNS(=O)(=O)c1ccc(Cl)cc1,-7%,30%,56µM*,14%,31%,-18%
CC(C)(C)C(=O)CNCC(=O)C(C)(C)C,0%,40µM*,-6%,-10%,48%,2%
COc1ccccc1/C=C1\SC(=S)N(CCC(=O)Nc2ccc(C(=O)O)c(O)c2)C1=O,u,50µM*,50µM*,-10%,u,u
Cc1ccc(C)c(CN2CCCN(Cc3ccc(F)cc3)S2(=O)=O)c1,x,61%[59 µM],67%,x,89%,62%
CCC(CO)Oc1cc(NCc2ccccc2)c2ncn(C(C)C)c2c1 (stereo not given),-2%,x,x,x,14%,u
COc1ccc(NC(=S)NCC2CCCO2)c(C)c1 (stereo not given),-10%,15%[59 µM],5%,11%,7%,-10%
CC1CCC(NC(=O)c2ccc3snnc3c2)CC1 (stereo not given),-6%,24%,1%,8%,33%,6%
CCOc1cc(-c2sc(Nc3ccc(CC)cc3)n[n+]2-c2ccccc2)ccc1OC,-23%,-11%[2.33 µM],u,x,-12%,u
O=C1CCCc2[nH]c(=O)c(-c3nc(-c4cccc([N+](=O)[O-])c4)cs3)cc21,x,1%[59 µM],3%,x,23%,-5%
N#Cc1nn(-c2ccccc2)nc1N1CCCCC1,3%,3%[12.7 µM],300%,-19%,407%,93%
COC(=O)/C=C1/SC(=NC(=O)c2ccc(OC)cc2)NC1=O,-6%,4%[0.0925 µM],u,-18%,31%,-7%
O=c1[nH]c(N/N=C/c2ccccc2)nc2ccccc12,-5%,-10%[59 µM],-6%,8%,58%,-10%
CCC(C)NC(=S)NNC(=O)c1ccc(C(C)(C)C)cc1 (stereo not given),-8%,-8%[59 µM],-6%,9%,26%,-15%
CCNC(=S)N/N=C(\C)c1ccc2ccccc2c1,x,u,35µM*,2%,x,x
CCN(CC)CCCC1(CN)OCCc2ccccc21 (stereo not given),1%,25µM*,-1%,9%,23%,-3%
SMILES,PLK1 PBD inh,G9a inh,BAZ2B block,Sfp inh,HP1b binding inh,JMJD2A Tudor
O=C(c1ccc(Br)o1)N1N=C(c2ccc(Cl)cc2)CC1c1ccco1 (stereo not given),-26%,50µM*,u,40µM*,u,u
O=C1C(=Cc2ccc(Br)o2)C(=O)c2ccccc21,2.7µM*,20µM*,13µM*,56µM*,u,7.9µM*
COc1cccc(-c2nnc3n2N=C(c2ccc(OC)cc2OC)CS3)c1,x,x,x,45µM*,x,u
O=C(C1CCN(C2CC(=O)N(c3ccc(F)cc3)C2=O)CC1)N1CCOCC1 (stereo not given),-12%,u,-3%,-14%,31%,u
O=C(Nc1ccc2cn[nH]c2c1)c1ccccc1F,-1%,1%[59 µM],4%,2%,27%,-15%
Cc1ccc(OCC(O)CN2CCN(Cc3ccc4c(c3)OCO4)CC2)cc1C (stereo not given),-2%,-15%[59 µM],u,-5%,9%,-21%
Cc1ccc(Nc2ccc(S(=O)(=O)N3CCOCC3)cc2[N+](=O)[O-])c(C)c1,3%,35µM*,10µM*,-12%,u,u
CC(=O)Nc1ccccc1C(=O)C(=O)Nc1ccc(Cl)cc1,5%,-31%,-7%,16%,19%,-5%
CCC(OC(=O)c1cccs1)C(=O)NCc1ccc(C)cc1 (stereo not given),1%,33%,-21%,3%,58%,-2%
O=S(=O)(NCCC1=CCCCC1)c1ccc(Br)cc1,-11%,171%,89%,5%,210%,32%
Cc1nc2sc(C(c3ccco3)N3CCC(Cc4ccccc4)CC3)c(O)n2n1 (stereo not given),-17%,u,-35%,35µM*,-4%,u
CN(C)c1ccc(C(C(=O)NCC2CCCO2)N(C(=O)c2snc(C(N)=O)c2N)c2ccc3c(c2)OCO3)cc1 (stereo not given),-7%,40µM*,u,-10%,-7%[57 µM],u
Fc1ccc(-n2c(-c3ccc4ccccc4n3)n[nH]c2=S)cc1Cl,-18%,u,-23%,19%,21%,-24%
Cc1cc(C)n2c(SCC(=O)Nc3ccc(F)cc3)nnc2n1,21µM*,11µM*,-2%,16µM*,u,-2%
COC(=O)[C@@]1(Cc2ccc(OC)cc2)[C@H]2c3cc(C(=O)N(C)C)n(Cc4cc(C)n(C)n4)c3C[C@H]2CN1C(=O)c1ccccc1,x,x,x,6%,x,x
O=C1NN(c2cccc(Br)c2)C(=O)/C1=C\c1ccc(N2CCOCC2)cc1,u,79µM*,u,-2%,5%,u
C#CCOCCOCCOCCNc1nc(N2CCN(C(=O)[C@H](CCCCN)n3cc(C(N)[C@H](C)CC)nn3)CC2)nc(N2CCN(C(=O)[C@H](CCC(=O)O)n3cc(C(N)[C@H](C)CC)nn3)CC2)n1 (stereo not given in full),-10%,u,79µM*,u,44%,50µM*
O=C(CSCC(=O)OCn1nnc2ccccc2c1=O)Nc1ccc(Cl)cc1,u,45µM*,-22%,-10%,25%,1%

# Screening results deposited in PubChem BioAssay by National Center for Advancing Translational Sciences (NCATS).
